Screens from PubChem BioAssay.
PAX8 reporter = PAX8 transcriptional activity inhibition. RMG-I TPO-luciferase reporter, SteadyGlo, 24 h. inhibition, % at 12.6 µM. actives 1.2% (n = 360,000). AID 652154;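 active means mean replicate inhibition at least 60% with every replicate also reaching 60%; inconclusive means only one of the two criteria is met; inactive means mean below 60% and not all replicates reaching 60%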;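 further: luciferase light reporting Pax8 driven TPO promoter activity; plate controls were median of neutral control wells for no effect and mitoxantrone controls for full effect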
Statin myotox sup = protects C2C12 myotubes from simvastatin toxicity; rescue of ATP level, % at 7.49 µM; ATP luminescence, 48 h; scaled: DMSO 0, geranylgeraniol control 100; actives 0.78% (n = 330,000); AID 602340;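 active means mean ATP rescue above about 67%, or every replicate alone reaching that limit, limit read from the data, passing the limit was not always enough; inconclusive means no clear call, values can overlap the other calls; inactive means mean under the limit and some replicate under it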;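 further: myotubes were challenged with 10 µM simvastatin during compound exposure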
INS-1E GSIS act = GLuc luminescence reporter in INS-1E cells, primary screen for activators of glucose-dependent secretion of insulin. activation, % at 16.6 µM. INS-1E GLuc reporter insulin secretion, 2-3 h. actives 0.61% (n = 370,000);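 active means lowest replicate activation of at least 40%, so every replicate reaches that level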;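 further: 0% = median of neutral control wells and 100% = median of IBMX positive control wells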
EWS-Fli block = inhibitors of EWS/Fli oncoprotein transcriptional activity; A673 NR0B1-luciferase reporter, viability-normalised; AID 651661; inhibition, % at 12.6 µM; actives 0.67% (n = 350,000);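 active means mean inhibition of at least 50% after viability correction, with every replicate also passing that limit; inconclusive means mean reaches 50% but only one of two replicates passes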;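 further: firefly luciferase signal divided by Alamar Blue viability fluorescence both relative to DMSO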
Env fusion inh = HIV envelope-mediated fusion inhibition; AID 651610; actives 1.1% (n = 360,000); inhibition, % at 12.3 µM; HeLa-JRFL Env/CEM21 cell fusion, luciferase;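 active means mean replicate inhibition score of at least 50 and every replicate individually at or above 50; inconclusive means only one of the two criteria met; inactive means mean below 50 and not all replicates reaching 50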;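 further: 0% = plate neutral controls and 100% = maraviroc near 300 nM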
miR122 inh = blocks miR-122 activity in Huh7 sensor cells; activation (reporter increase), % at 12.5 µM; Huh7 miR-122 Renilla luciferase sensor, 48 h; neutral wells = 0, positive control = 100; actives 0.3% (n = 340,000);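 active means mean replicate activation score at least 90 and every replicate individually at or above 90; inconclusive means only one of the two criteria met; inactive means neither criterion met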;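 further: higher luciferase means less miR-122 activity so hits act as miR-122 inhibitors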
Starred values were filed as active, the others as inactive; ? = inconclusive; . = no result given; [ ] = dose if it differs, or a comment. In the library only some 3.1% were active in any assay of this set; here they are far more common.

SMILES | PAX8 reporter | Statin myotox sup | INS-1E GSIS act | EWS-Fli block | Env fusion inh | miR122 inh
C[C@H](CO)N1C[C@H](C)[C@H](CN(C)C(=O)C2CCCCC2)OCCCC[C@H](C)Oc2ccc(NC(=O)Nc3ccc(F)cc3)cc2C1=O | 74.4* | . | -26.8 | 5.2 | 11.0[16.7 µM] | -5.0[16.7 µM]
Cc1cccc(C)c1NC(=S)Nc1c(C)n(C)n(-c2ccccc2)c1=O | 76.0* | . | -0.4 | 1.8 | . | .
C[C@H](CO)N1C[C@H](C)[C@@H](CN(C)Cc2ccc(Oc3ccccc3)cc2)Oc2ccc(NC(=O)CCN3CCOCC3)cc2CC1=O | . | 19.0 | -11.3 | 10.9 | 13.8[16.7 µM] | 7.3[16.7 µM]
COc1ccccc1-c1ccc2c(c1)O[C@H](CN(C)Cc1ccc3c(c1)OCO3)[C@H](C)CN([C@@H](C)CO)S2(=O)=O | 87.8* | -29.5 | -21.9 | -30.7 | 43.2[16.7 µM] | 16.6[16.7 µM]
CCOc1ccccc1NS(=O)(=O)c1ccc(-c2cnc(C3CC3)o2)cc1 | 76.4* | -51.7 | 15.5 | . | 10.4 | 126.8*
COc1ccc2c(c1)OC[C@H]1[C@H]2N2C(=O)CN(Cc3ccc(Cl)cc3)C(=O)[C@@]2(C)[C@H]1c1ccccc1 | 19.4 | 20.5 | -2.6 | 9.3 | 72.5* | 1.9
Cc1cc(C(=O)COc2ccc([N+](=O)[O-])cc2)c(C)n1C1CC1 | -47.6 | -19.0 | 26.2 | -67.1 | -24.4 | -8.8
CC1(C)C2CCC1(C)C(OC(=O)C[n+]1ccccc1N)C2 (configuration not stated) | 15.4 | . | 41.5* | -8.0 | 0.5 | -1.6
COc1ccc(S(=O)(=O)Nc2ccc3c(c2)CC(=O)N([C@@H](C)CO)C[C@H](C)[C@H](CN(C)S(=O)(=O)c2ccc(Cl)cc2)O3)cc1 | -7.8 | -20.1 | -17.3 | -11.2 | 9.3[16.7 µM] | 5.2[16.7 µM]
C[C@H](CO)N1C[C@H](C)[C@H](CN(C)S(=O)(=O)c2ccc(F)cc2)Oc2ccc(NS(=O)(=O)c3ccc(Cl)cc3)cc2CC1=O | 1.1 | 14.8 | -9.9 | -0.6 | 58.8*[16.7 µM] | 0.3[16.7 µM]
COc1ccc(NC(=O)CSc2ccc(-c3ccco3)nn2)cc1OC | -8.7 | -1.8 | 40.8* | . | 7.1 | 0.8
COc1ccccc1NS(=O)(=O)c1cccc(C(=O)N/N=C/c2c(C)nn(-c3ccccc3)c2N2CCCC2)c1 | 12.0 | . | 73.3* | -6.9 | . | .
COc1cc(CN(C)c2ccc(S(=O)(=O)N3CCCC3)cn2)ccc1OC(F)F | . | 27.7 | 44.3* | 6.7 | 4.8 | -7.4
CNC[C@@H]1Oc2ccc(NC(=O)NC3CCCCC3)cc2CC(=O)N([C@H](C)CO)C[C@H]1C | 4.4 | 4.1 | -0.6 | 1.3 | -6.2[16.7 µM] | -7.2[16.7 µM]
CCC(=O)Nc1c(C#N)c2nc3ccccc3nc2n1C1CCCCC1 | 15.1 | . | . | . | 9.9 | .
Cc1cc(C)nc(SC(C(=O)O)c2ccccc2)n1 (configuration not stated) | 11.5 | . | . | -8.9 | -5.4 | .
C[C@H]1CN([C@@H](C)CO)C(=O)c2cc(NS(=O)(=O)c3ccccc3)ccc2O[C@H]1CN(C)CC1CC1 | 0.4 | -10.0 | -3.2 | -9.3 | 31.3[16.7 µM] | 0.4[16.7 µM]
C[C@@H]1CN([C@@H](C)CO)S(=O)(=O)c2ccc(-c3ccccc3)cc2O[C@H]1CN(C)Cc1ccccc1 | . | -99.2 | -12.8 | 22.8 | 55.2*[16.7 µM] | 1.9[16.7 µM]
O=c1cc(-c2ccco2)oc2ccc(Cl)cc12 | . | 73.2* | . | . | . | 0.8
CCCCn1c(SCC(=O)N2CCCC2)nnc1-c1ccccc1 | -10.5 | 3.4 | . | . | 12.6 | -9.3
C[C@H](CO)N1C[C@H](C)[C@@H](CN(C)Cc2ccccc2F)Oc2cc(C#CC3CC3)ccc2S1(=O)=O | . | -25.5 | 3.8 | 8.1 | 21.0[16.7 µM] | 89.3[16.7 µM]
C[C@@H](NC(=O)C[C@H]1C=C[C@@H](NC(=O)Nc2ccc3c(c2)OCO3)[C@@H](CO)O1)c1ccccc1 | -18.1 | 28.1 | -1.8 | -5.1 | 30.7[16.7 µM] | 1.5[16.7 µM]
COc1ccccc1S(=O)(=O)N[C@H]1CC[C@@H](CC(=O)N2CCOCC2)O[C@@H]1CO | 6.6 | -6.8 | 6.9 | 2.8 | -2.7[16.7 µM] | .
O=C(COC(=O)c1ccc(O)cc1O)Nc1ccc2ccccc2c1 | -66.0 | -0.1 | -5.7 | -64.7 | . | 10.0
O=C(C[C@H]1C[C@H]2c3cc(NC(=O)NC4CCCC4)ccc3O[C@H]2[C@@H](CO)O1)NCc1cc(F)ccc1F | 0.5 | 2.3 | 2.7 | -2.4 | 8.2[16.7 µM] | -1.6[16.7 µM]
SMILES | PAX8 reporter | Statin myotox sup | INS-1E GSIS act | EWS-Fli block | Env fusion inh | miR122 inh
Cc1[nH]n(-c2ccccc2)c(=O)c1C(C[N+](=O)[O-])c1ccccc1Cl (configuration not stated) | . | 117.9* | . | . | . | 0.2
O=C(NCC1CCCO1)C(=Cc1cccc([N+](=O)[O-])c1)C(=O)NCC1CCCO1 (configuration not stated) | 98.0* | . | -18.4 | -0.4 | 29.3 | .
COc1cc(C(=O)C(=O)c2ccc(O)c(OC)c2)ccc1O | 2.6 | 0.2 | 42.6* | 6.5 | -4.2 | .
CCOCCCNc1nc2c(-c3ccccc3)nnn2c2ccccc12 | 37.0 | 88.3* | 9.3 | 4.6 | -8.0 | 0.4
COCC#Cc1cnc2c(c1)C(=O)N([C@@H](C)CO)C[C@@H](C)[C@@H](CN(C)C(=O)Cc1ccncc1)O2 | . | -5.7 | 15.9 | 1.6 | -17.1[16.7 µM] | -3.6[16.7 µM]
COc1ccc2c3c([nH]c2c1)[C@@H](CO)N(C(=O)c1ccncc1)CC31CN(C(=O)NC(C)C)C1 | . | . | 8.8 | . | . | .
O=C(NC1CCCCC1)C(c1cccs1)N(C(=O)Cc1c[nH]c2ccccc12)c1ccc(F)cc1 (configuration not stated) | 97.1* | 4.5 | . | . | 87.2* | -7.7
CCOC(=O)c1oc2cc(O)cc(C)c2c1C | -93.1 | 2.1 | 40.0* | -25.0 | . | .
Cc1ccc(S(=O)(=O)N(C)C[C@H]2OCCCC[C@@H](C)Oc3ccc(NC(=O)NC(C)C)cc3C(=O)N([C@@H](C)CO)C[C@@H]2C)cc1 | -8.3 | . | -1.4 | -8.0 | -4.3[16.7 µM] | -1.2[16.7 µM]
Cc1cc(C(=O)Nc2cccc3c2O[C@H](CN(C)C(=O)Nc2c(C)noc2C)[C@H](C)CN([C@@H](C)CO)C3=O)n(C)n1 | . | 25.9 | 2.9 | -13.4 | . | -1.4[16.7 µM]
C[C@@H]1CCCCO[C@H](CN(C)S(C)(=O)=O)[C@H](C)CN([C@H](C)CO)C(=O)c2cc(N(C)C)ccc2O1 | -12.6 | 22.5 | -9.5 | 0.8 | -4.0[16.7 µM] | -4.1[16.7 µM]
Cc1ccc(OS(=O)(=O)c2ccccc2)c(/C=N/N=C2\NC(=O)C(C)S2)c1 (configuration not stated) | . | 134.0* | . | . | . | -1.0
Cn1c(SCc2ccc(Cl)cc2Cl)nc(C(F)(F)F)cc1=O | . | -9.9 | 64.7* | . | -14.2 | -4.0
C[C@H]1CCCCO[C@@H](CN(C)C(=O)NC2CCCCC2)[C@@H](C)CN([C@@H](C)CO)C(=O)c2cc(NC(=O)Nc3ccc(F)cc3)ccc2O1 | 54.4 | . | -4.5 | -6.5 | -2.9[16.7 µM] | -5.7[16.7 µM]
C#CCn1c(S(=O)(=O)Cc2ccc(F)cc2)nc(-c2ccccc2)c1-c1ccccc1 | . | 52.4 | -25.5 | . | 66.2* | 1.5
CC(O)c1nc2ccccc2n1CCCc1ccccc1 (configuration not stated) | 13.2 | 7.7 | 3.2 | -1.5 | -18.7 | .
COc1ccc(S(=O)(=O)Nc2ccc3c(c2)C(=O)N([C@H](C)CO)C[C@H](C)[C@@H](CN(C)S(=O)(=O)c2ccc(F)cc2)OCCCC[C@H](C)O3)cc1 | 75.7* | 58.4 | 3.2 | -5.0 | 7.0[16.7 µM] | -8.9[16.7 µM]
CNC(=O)C[C@H]1CC[C@@H]2[C@H](COC[C@@H](O)CN2S(=O)(=O)c2ccccc2Cl)O1 | . | -10.1 | 6.1 | . | . | -0.6[16.7 µM]
